Laboratory results from paper PMC9911399, “Two distinct binding modes provide the RNA-binding protein RbFox with extraordinary sequence specificity”.
Numbering of substitutions follows the chain as printed; changes in the protein carry UniProt numbers. In all, about 16,000 sequences were measured (“ka relative to ugcaugu”: median about 0.0091, highest 2% from about 0.032 on). The entries come from a sample that favours the highest values as a whole.

B1: UCAAACU (DNA:RNA)
RNA: GGGAGACCGGAAUUCAGAUUGUCCUCAAACUUUAAAUCCCGUCGUAGCCACCA
DNA 1: CAATCTGAATTCCGGTCTCCC
DNA 2: TGGTGGCTACGACGGGATT
B2: AUUAGUA (DNA:RNA)
RNA: B1 RNA with U25A, C26U, A27U, A29G, C30U, U31A
DNA 1: CAATCTGAATTCCGGTCTCCC
DNA 2: TGGTGGCTACGACGGGATT
B3: CGGAAGU (DNA:RNA)
RNA: B1 RNA with U25C, C26G, A27G, C30G
DNA 1: CAATCTGAATTCCGGTCTCCC
DNA 2: TGGTGGCTACGACGGGATT
B4: UCUUCCA (DNA:RNA)
RNA: B1 RNA with A27U, A28U, A29C, U31A
DNA 1: CAATCTGAATTCCGGTCTCCC
DNA 2: TGGTGGCTACGACGGGATT
B5: GCUUGCC (DNA:RNA)
RNA: B1 RNA with U25G, A27U, A28U, A29G, U31C
DNA 1: CAATCTGAATTCCGGTCTCCC
DNA 2: TGGTGGCTACGACGGGATT
B6: CGCCUGC (DNA:RNA)
RNA: GGGAGACCGGAAUUCAGAUUGUCCCGCCUGCUUAAAUCCCGUCGUAGCCACCA
DNA 1: CAATCTGAATTCCGGTCTCCC
DNA 2: TGGTGGCTACGACGGGATT
B7: GCCCUGC (DNA:RNA)
RNA: B6 RNA with C25G, G26C
DNA 1: CAATCTGAATTCCGGTCTCCC
DNA 2: TGGTGGCTACGACGGGATT
B8: GCCCCUG (DNA:RNA)
RNA: B6 RNA with C25G, G26C, U29C, G30U, C31G
DNA 1: CAATCTGAATTCCGGTCTCCC
DNA 2: TGGTGGCTACGACGGGATT
B9: CCGCCUG (DNA:RNA)
RNA: B6 RNA with G26C, C27G, U29C, G30U, C31G
DNA 1: CAATCTGAATTCCGGTCTCCC
DNA 2: TGGTGGCTACGACGGGATT
B10: GCUGCUU (DNA:RNA)
RNA: B1 RNA with U25G, A27U, A28G, A29C, C30U
DNA 1: CAATCTGAATTCCGGTCTCCC
DNA 2: TGGTGGCTACGACGGGATT
B11: GCCUGUG (DNA:RNA)
RNA: B6 RNA with C25G, G26C, C28U, U29G, G30U, C31G
DNA 1: CAATCTGAATTCCGGTCTCCC
DNA 2: TGGTGGCTACGACGGGATT
B12: GCCCGCU (DNA:RNA)
RNA: B1 RNA with U25G, A27C, A28C, A29G
DNA 1: CAATCTGAATTCCGGTCTCCC
DNA 2: TGGTGGCTACGACGGGATT
B13: GCCUGCU (DNA:RNA)
RNA: B1 RNA with U25G, A27C, A28U, A29G
DNA 1: CAATCTGAATTCCGGTCTCCC
DNA 2: TGGTGGCTACGACGGGATT
B14: GCCUUGC (DNA:RNA)
RNA: B6 RNA with C25G, G26C, C28U
DNA 1: CAATCTGAATTCCGGTCTCCC
DNA 2: TGGTGGCTACGACGGGATT
B15: CGCCUUG (DNA:RNA)
RNA: B6 RNA with G30U, C31G
DNA 1: CAATCTGAATTCCGGTCTCCC
DNA 2: TGGTGGCTACGACGGGATT
B16: GCCUGUC (DNA:RNA)
RNA: B6 RNA with C25G, G26C, C28U, U29G, G30U
DNA 1: CAATCTGAATTCCGGTCTCCC
DNA 2: TGGTGGCTACGACGGGATT
B17: CAACUCA (DNA:RNA)
RNA: B6 RNA with G26A, C27A, G30C, C31A
DNA 1: CAATCTGAATTCCGGTCTCCC
DNA 2: TGGTGGCTACGACGGGATT
B18: GAUCAAG (DNA:RNA)
RNA: B6 RNA with C25G, G26A, C27U, U29A, G30A, C31G
DNA 1: CAATCTGAATTCCGGTCTCCC
DNA 2: TGGTGGCTACGACGGGATT
B19: CAUAUGA (DNA:RNA)
RNA: B6 RNA with G26A, C27U, C28A, C31A
DNA 1: CAATCTGAATTCCGGTCTCCC
DNA 2: TGGTGGCTACGACGGGATT
B20: ACAUCGA (DNA:RNA)
RNA: B1 RNA with U25A, A28U, A29C, C30G, U31A
DNA 1: CAATCTGAATTCCGGTCTCCC
DNA 2: TGGTGGCTACGACGGGATT
B21: AUUACAG (DNA:RNA)
RNA: B1 RNA with U25A, C26U, A27U, A29C, C30A, U31G
DNA 1: CAATCTGAATTCCGGTCTCCC
DNA 2: TGGTGGCTACGACGGGATT
B22: GUCGCUU (DNA:RNA)
RNA: B6 RNA with C25G, G26U, C28G, U29C, G30U, C31U
DNA 1: CAATCTGAATTCCGGTCTCCC
DNA 2: TGGTGGCTACGACGGGATT
B23: GUCCGCC (DNA:RNA)
RNA: B6 RNA with C25G, G26U, U29G, G30C
DNA 1: CAATCTGAATTCCGGTCTCCC
DNA 2: TGGTGGCTACGACGGGATT
B24: CGCUGCA (DNA:RNA)
RNA: B6 RNA with C28U, U29G, G30C, C31A
DNA 1: CAATCTGAATTCCGGTCTCCC
DNA 2: TGGTGGCTACGACGGGATT
B25: ACCUGCA (DNA:RNA)
RNA: B1 RNA with U25A, A27C, A28U, A29G, U31A
DNA 1: CAATCTGAATTCCGGTCTCCC
DNA 2: TGGTGGCTACGACGGGATT
B26: GCCUGCC (DNA:RNA)
RNA: B6 RNA with C25G, G26C, C28U, U29G, G30C
DNA 1: CAATCTGAATTCCGGTCTCCC
DNA 2: TGGTGGCTACGACGGGATT
B27: GCCUGCA (DNA:RNA)
RNA: B1 RNA with U25G, A27C, A28U, A29G, U31A
DNA 1: CAATCTGAATTCCGGTCTCCC
DNA 2: TGGTGGCTACGACGGGATT
B28: GCCUGCG (DNA:RNA)
RNA: B1 RNA with U25G, A27C, A28U, A29G, U31G
DNA 1: CAATCTGAATTCCGGTCTCCC
DNA 2: TGGTGGCTACGACGGGATT
B29: CUGUAGC (DNA:RNA)
RNA: B6 RNA with G26U, C27G, C28U, U29A
DNA 1: CAATCTGAATTCCGGTCTCCC
DNA 2: TGGTGGCTACGACGGGATT
B30: CGCACUC (DNA:RNA)
RNA: B6 RNA with C28A, U29C, G30U
DNA 1: CAATCTGAATTCCGGTCTCCC
DNA 2: TGGTGGCTACGACGGGATT
B31: AAGUAUU (DNA:RNA)
RNA: B1 RNA with U25A, C26A, A27G, A28U, C30U
DNA 1: CAATCTGAATTCCGGTCTCCC
DNA 2: TGGTGGCTACGACGGGATT

Each binder was assayed against T1, RBFOX1 RRM (Homo sapiens, UniProt Q9NWB1 109-208) (assay: EMSA; HiTS-Eq, 1 nM pool, 10 min; buffer printed only for the single-RNA assays: 10 mM Tris pH 7.5, 150 mM NaCl, 3.4 mM EDTA, 0.001% NP-40, 30 C). Details: tags: His6 N-terminal (pET28a); label: 5' 32P.
T1 sequence: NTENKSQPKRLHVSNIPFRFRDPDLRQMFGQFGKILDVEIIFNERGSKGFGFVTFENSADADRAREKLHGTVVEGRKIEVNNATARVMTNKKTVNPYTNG
How it was run: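 Purified RbFox RRM (wild type or mutant) was equilibrated for 10 min in 50 µL with 1 nM of a 5′-radiolabelled pool of RNA with 7 randomized nucleotides, its flanks annealed to DNA oligonucleotides, across increasing protein concentrations. Free RNA was separated by 8% native PAGE, excised, reverse-transcribed, PCR-barcoded and sequenced on an Illumina HiSeq 2500. Relative association constants came from read-count changes of each variant against the control reaction, normalised to the cognate motif.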

| Binder | binding signal |
| --- | --- |
| B1 | 0.00177 KA relative to UGCAUGU |
| B2 | 0.00672 KA relative to UGCAUGU |
| B3 | 0.0236 KA relative to UGCAUGU |
| B4 | 0.00385 KA relative to UGCAUGU |
| B5 | 0.0307 KA relative to UGCAUGU |
| B6 | 0.0343 KA relative to UGCAUGU |
| B7 | 0.0133 KA relative to UGCAUGU |
| B8 | 0.016 KA relative to UGCAUGU |
| B9 | 0.0178 KA relative to UGCAUGU |
| B10 | 0.0216 KA relative to UGCAUGU |
| B11 | 0.034 KA relative to UGCAUGU |
| B12 | 0.0168 KA relative to UGCAUGU |
| B13 | 0.0359 KA relative to UGCAUGU |
| B14 | 0.0319 KA relative to UGCAUGU |
| B15 | 0.0242 KA relative to UGCAUGU |
| B16 | 0.0275 KA relative to UGCAUGU |

| Binder | binding signal |
| --- | --- |
| B17 | 0.0014 KA relative to UGCAUGU |
| B18 | 0.0079 KA relative to UGCAUGU |
| B19 | 0.00465 KA relative to UGCAUGU |
| B20 | 0.00224 KA relative to UGCAUGU |
| B21 | 0.0056 KA relative to UGCAUGU |
| B22 | 0.0147 KA relative to UGCAUGU |
| B23 | 0.0105 KA relative to UGCAUGU |
| B24 | 0.0198 KA relative to UGCAUGU |
| B25 | 0.0144 KA relative to UGCAUGU |
| B26 | 0.0261 KA relative to UGCAUGU |
| B27 | 0.0378 KA relative to UGCAUGU |
| B28 | 0.0321 KA relative to UGCAUGU |
| B29 | 0.0127 KA relative to UGCAUGU |
| B30 | 0.00942 KA relative to UGCAUGU |
| B31 | 0.0026 KA relative to UGCAUGU |
